PubChem BioAssay (NCI)
This is part of a sample that, as a whole, favours compounds with a hit. Of some 83,000 tested, about 20% had one in any assay.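 Treatment: one concentration, 48 hours, 96-well format. Scoring: percent growth, with anything below 10 considered active.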 Calls of active or inactive are those of the source.

Experiments:
Assay in all cases: NCI-60 one-dose screen, 48 h (100 = growth as untreated, 0 = no growth, -100 = all killed)
Settings in all cases: 10 µM unless noted
SK-MEL-2 melanoma = system: SK-MEL-2 melanoma
EKVX NSCLC = system: EKVX NSCLC
UO-31 renal = system: UO-31 renal
TK-10 renal = system: TK-10 renal
ACHN renal = system: ACHN renal
CAKI-1 renal = system: CAKI-1 renal
A498 renal = system: A498 renal
CCRF-CEM leukemia = system: CCRF-CEM leukemia
MOLT-4 leukemia = system: MOLT-4 leukemia
SN12C renal = system: SN12C renal

Measured: growth

O=P(O)(O)C(O)(Cc1cccnc1)P(=O)(O)O
inactive: SK-MEL-2 melanoma 111% | EKVX NSCLC 103% | UO-31 renal 84.6% | TK-10 renal 144% | ACHN renal 100% | CAKI-1 renal 94.2% | A498 renal 119% | CCRF-CEM leukemia 79.1%

O=c1c2cc(Br)cc(Br)c2nc(-c2ccc(Cl)cc2)n1/N=C/c1cccc(F)c1
inactive: SK-MEL-2 melanoma 59.8% | EKVX NSCLC 59.2% | UO-31 renal 19.7% | TK-10 renal 22.3% | ACHN renal 10.8% | CAKI-1 renal 14.5% | A498 renal 101% | CCRF-CEM leukemia 48.8% | MOLT-4 leukemia 64.8%

COC(=O)CSc1ccc(Cl)cc1
inactive: SK-MEL-2 melanoma 104% | EKVX NSCLC 101% | UO-31 renal 93.3% | TK-10 renal 104% | ACHN renal 104% | CAKI-1 renal 95.1% | A498 renal 79.9% | MOLT-4 leukemia 88.8%

O=C(Nc1cccc(Cl)c1)Nc1ccccc1Cl
inactive: SK-MEL-2 melanoma 98.5% | SN12C renal 81.5% | UO-31 renal 69.8% | TK-10 renal 88.5% | ACHN renal 89.9% | CAKI-1 renal 71.4% | A498 renal 63.4% | CCRF-CEM leukemia 84.7% | MOLT-4 leukemia 75%

CCN(CC)c1ccc(/C=N/NC(=O)C[N+](C)(C)C)cc1
inactive: SK-MEL-2 melanoma 137% | SN12C renal 105% | UO-31 renal 108% | TK-10 renal 95.2% | ACHN renal 105% | CAKI-1 renal 101% | A498 renal 92.3% | CCRF-CEM leukemia 90.9% | MOLT-4 leukemia 22.1%

COc1ccc(C(=O)O)cc1.[Ag]
inactive: SK-MEL-2 melanoma 94.6% | SN12C renal 103% | UO-31 renal 91.2% | TK-10 renal 106% | ACHN renal 103% | CAKI-1 renal 87.2% | A498 renal 96.5% | CCRF-CEM leukemia 25.4%
active: MOLT-4 leukemia -52.5%

COc1cc(OC)c2sc(-c3ccc(-n4cncc4-c4ccc(OC)c(N)c4)cc3)nc2c1
inactive: SK-MEL-2 melanoma 99.6% | SN12C renal 87% | UO-31 renal 60.6% | TK-10 renal 82.8% | ACHN renal 90.4% | CAKI-1 renal 60.9% | A498 renal 77.8% | CCRF-CEM leukemia 59.2% | MOLT-4 leukemia 58.3%

COc1ccc(C2NC(=O)c3cc4c(cc3N2)OCO4)cc1 (stereo unspecified)
inactive: SK-MEL-2 melanoma 10.5% | SN12C renal 31.6% | UO-31 renal 67.3% | TK-10 renal 52.8% | ACHN renal 46.3% | CAKI-1 renal 55.2% | CCRF-CEM leukemia 14.8% | MOLT-4 leukemia 16.5%
active: A498 renal 8.76%

COc1cccc(/C(C)=N/NC(=O)CSc2nc3ccccc3c(=O)n2CCc2ccc(S(N)(=O)=O)cc2)c1
inactive: SK-MEL-2 melanoma 30% | SN12C renal 39.6% | UO-31 renal 98.9% | TK-10 renal 32.3% | ACHN renal 85% | CAKI-1 renal 70.5% | A498 renal 72.1% | CCRF-CEM leukemia 22.3% | MOLT-4 leukemia 14.4%

CC(C)(C)[Si](C)(C)OC1[C@@H](O[Si](C)(C)C(C)(C)C)[C@@H](CNC(=O)NC(=O)NC(=O)CI)O[C@H]1n1cnc2c(NC(=O)Nc3ccccc3)ncnc21 (stereo partly specified)
active: UO-31 renal -89.2% | ACHN renal -22.7% | CCRF-CEM leukemia -38.5%
inactive: SK-MEL-2 melanoma 92.8% | SN12C renal 84.1% | TK-10 renal 46.6% | CAKI-1 renal 47.8% | A498 renal 73.8% | MOLT-4 leukemia 29.6%

C=C1C(=O)O[C@H]2[C@H]1CC/C(COC(=O)NCc1cccc(OC)c1)=C\CC[C@@]1(C)O[C@@H]21
active: UO-31 renal -9.04% | TK-10 renal -11.7% | ACHN renal 2.37% | CCRF-CEM leukemia -15% | MOLT-4 leukemia -7.57%
inactive: SK-MEL-2 melanoma 40.9% | SN12C renal 31.6% | CAKI-1 renal 10.4% | A498 renal 81.1%

CCN(CC)c1ccc(/C=N/N=C(N)N)cc1
inactive: SK-MEL-2 melanoma 49.1% | SN12C renal 67.3% | UO-31 renal 51.4% | TK-10 renal 63.4% | ACHN renal 43.6% | CAKI-1 renal 45.1% | A498 renal 43.9% | CCRF-CEM leukemia 36% | MOLT-4 leukemia 49.1%

CNC(=O)c1c(NC(=O)c2cccc(C(F)(F)F)c2)sc2c1CCC(=O)C2
inactive: TK-10 renal 32.1%
active: SK-MEL-2 melanoma -16.5% | SN12C renal 3.13% | UO-31 renal -94.3% | ACHN renal -66.9% | CAKI-1 renal -22.5% | A498 renal -5.84% | CCRF-CEM leukemia -0.844% | MOLT-4 leukemia -7.92%

CC(C)c1cccc(C#N)c1
inactive: SK-MEL-2 melanoma 120% | SN12C renal 97.3% | UO-31 renal 98.7% | TK-10 renal 121% | ACHN renal 115% | CAKI-1 renal 98.9% | A498 renal 92.3% | CCRF-CEM leukemia 90% | MOLT-4 leukemia 101%

Cc1cc(-c2ccccc2)on1
inactive: SK-MEL-2 melanoma 107% | SN12C renal 103% | UO-31 renal 82.5% | TK-10 renal 110% | ACHN renal 103% | CAKI-1 renal 98.2% | A498 renal 126% | CCRF-CEM leukemia 97.8% | MOLT-4 leukemia 92.4%

COc1ccccc1/C=N\Nc1ccc([N+](=O)[O-])cn1
inactive: SK-MEL-2 melanoma 102% | SN12C renal 109% | UO-31 renal 90.8% | TK-10 renal 111% | ACHN renal 109% | CAKI-1 renal 90.4% | A498 renal 106% | CCRF-CEM leukemia 106% | MOLT-4 leukemia 103%

CCCCCc1c(C)[nH]c(/C=C2\N=C(c3ccc[nH]3)C=C2Oc2ccc(OC)cc2)c1C
active: SK-MEL-2 melanoma -74.4% [100 µM] | SN12C renal -88.6% [100 µM] | UO-31 renal -75.7% [100 µM] | TK-10 renal -60.2% [100 µM] | ACHN renal -59.8% [100 µM] | CAKI-1 renal -73.9% [100 µM] | A498 renal -89.3% [100 µM] | MOLT-4 leukemia -34% [100 µM]

C[C@@H]1N=C(c2ccc3ccccc3c2)Nc2nc3ccccn3c2C1=O
inactive: SK-MEL-2 melanoma 36.3% | SN12C renal 60.1% | UO-31 renal 55.6% | TK-10 renal 64.4% | ACHN renal 55.4% | CAKI-1 renal 38.5% | A498 renal 47.3% | CCRF-CEM leukemia 52.9% | MOLT-4 leukemia 34.5%

COc1ccc(C(=O)OC2C(OC3C(O)COC(O[C@H]4C[C@H]5[C@@H]6CC=C7C[C@@H](O)CC[C@]7(C)[C@H]6CC[C@]5(C)[C@H]4[C@H](C)C(=O)CCC(C)C)C3OC(=O)C(C)C)OCC(O)C2O)cc1 (stereo partly specified)
inactive: SN12C renal 57.3% | ACHN renal 36.6%
active: SK-MEL-2 melanoma -37.2% | UO-31 renal -15.2% | TK-10 renal 8.54% | CAKI-1 renal 3.21% | A498 renal -61.2% | CCRF-CEM leukemia -21.8% | MOLT-4 leukemia -34.8%

COc1cc([N+](=O)[O-])cc(OC)c1OC
inactive: SK-MEL-2 melanoma 114% | SN12C renal 101% | UO-31 renal 86.5% | TK-10 renal 106% | ACHN renal 119% | CAKI-1 renal 89.5% | A498 renal 79.9% | CCRF-CEM leukemia 105% | MOLT-4 leukemia 103%

COc1cc(OC)cc(-c2ccc(-c3ccc(C(=N)N)s3)s2)c1
active: SK-MEL-2 melanoma -85.4% | SN12C renal -69.5% | UO-31 renal -85.8% | TK-10 renal -88.7% | ACHN renal -76% | CAKI-1 renal -86.4% | A498 renal -80.9% | MOLT-4 leukemia -71.2%

O=C(NO)c1ccc(CNc2cccc3nc(C4CC4)n(-c4ccccc4)c(=O)c23)cc1
active: UO-31 renal 3.57% | ACHN renal 3.75% | CAKI-1 renal 7.51% | CCRF-CEM leukemia -13.3% | MOLT-4 leukemia -21.7%
inactive: SK-MEL-2 melanoma 53.7% | SN12C renal 15.5% | TK-10 renal 13.6% | A498 renal 13.7%

CS(=O)(=O)c1ccc(C(=O)N2N=C(c3ccccc3)CC2c2ccc3c(c2)OCO3)cc1 (stereo unspecified)
inactive: SK-MEL-2 melanoma 89.8% | SN12C renal 94.4% | UO-31 renal 66.5% | TK-10 renal 107% | ACHN renal 107% | CAKI-1 renal 92.5% | A498 renal 86.2% | CCRF-CEM leukemia 105% | MOLT-4 leukemia 52.4%

O=S1(=O)NCCCN1CCNc1nccc(-c2c(-c3cccc(O)c3)nc3sccn23)n1
inactive: SK-MEL-2 melanoma 29.4% | SN12C renal 43.4% | UO-31 renal 94.1% | TK-10 renal 121% | ACHN renal 50.5% | CAKI-1 renal 67.4% | A498 renal 98.9% | CCRF-CEM leukemia 60.1% | MOLT-4 leukemia 65.2%

CCN(CC)Cc1cc(Nc2ccnc3ccc(OC)cc23)ccc1O
active: UO-31 renal 2.04%
inactive: SK-MEL-2 melanoma 26.5% | SN12C renal 56.6% | TK-10 renal 49.6% | ACHN renal 35.1% | CAKI-1 renal 45.4% | A498 renal 45.6% | CCRF-CEM leukemia 55.5% | MOLT-4 leukemia 29.7%

CCOC(=O)Cn1c(-c2nonc2NC(=O)c2ccccc2F)nc2ccccc21
inactive: SK-MEL-2 melanoma 78% | SN12C renal 57.9% | UO-31 renal 54.5% | TK-10 renal 66.1% | ACHN renal 46.5% | CAKI-1 renal 25% | A498 renal 82.5% | CCRF-CEM leukemia 42.3% | MOLT-4 leukemia 25%

Cc1nc(N)nc2c1CCC(Nc1ccccc1)S2 (stereo unspecified)
inactive: SK-MEL-2 melanoma 102% | SN12C renal 101% | UO-31 renal 79.2% | TK-10 renal 105% | ACHN renal 102% | CAKI-1 renal 94% | A498 renal 97% | CCRF-CEM leukemia 90.9% | MOLT-4 leukemia 90.2%

Nc1c(N)c2ccccc2c2ccccc12
inactive: SK-MEL-2 melanoma 106% | EKVX NSCLC 92.6% | UO-31 renal 69.1% | TK-10 renal 119% | ACHN renal 111% | A498 renal 113% | CCRF-CEM leukemia 104% | MOLT-4 leukemia 100%

CN1CCCN(CCNc2nccc(-c3c(-c4cccc(O)c4)nc4sccn34)n2)S1(=O)=O
inactive: SK-MEL-2 melanoma 22.1% | SN12C renal 38.1% | UO-31 renal 25.2% | TK-10 renal 92.4% | ACHN renal 22.9% | A498 renal 58.8% | CCRF-CEM leukemia 31.3% | MOLT-4 leukemia 37.8%
active: CAKI-1 renal -25%
